# CYP2C19 inh: blocks human cytochrome P450 2C19. CYP2C19 Supersomes, luciferin-H EGE luminescence, 30 min. hit rate 21% among 96,000. AID 778. inhibition, % at 5 µM;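 active = CYP2C19 inhibition above a set limit at 5 µM in the primary screen, cut at about 50% in these data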
# CYP2C9 activ: CYP2C9 (human) activation. P11712. recombinant CYP2C9, luciferin-H conversion, luminescence; active compounds read high; factor 1 = untreated enzyme, 0 = blocked. activation factor at 5 µM. hit rate 1.4% among 96,000. AID 1024;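 active = activation factor of 2 or more for CYP2C9 at a 5 µM dose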
# Target sequence (P11712 whole entry, looked up): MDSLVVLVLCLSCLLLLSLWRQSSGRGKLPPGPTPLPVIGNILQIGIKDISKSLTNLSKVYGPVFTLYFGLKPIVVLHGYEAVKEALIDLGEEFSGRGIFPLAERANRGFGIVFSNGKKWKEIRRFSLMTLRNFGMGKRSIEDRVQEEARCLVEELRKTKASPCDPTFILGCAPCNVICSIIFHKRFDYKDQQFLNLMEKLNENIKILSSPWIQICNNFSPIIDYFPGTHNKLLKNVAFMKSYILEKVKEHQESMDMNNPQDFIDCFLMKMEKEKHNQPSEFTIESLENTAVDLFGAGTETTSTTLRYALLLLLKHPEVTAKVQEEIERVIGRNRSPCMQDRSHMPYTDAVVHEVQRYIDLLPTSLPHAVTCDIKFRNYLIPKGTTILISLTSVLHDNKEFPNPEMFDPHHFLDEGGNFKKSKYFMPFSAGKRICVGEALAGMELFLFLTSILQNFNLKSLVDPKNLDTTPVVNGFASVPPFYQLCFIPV
# CYP2C9 inhib: blocks human cytochrome P450 2C9; P11712; CYP2C9 Supersomes, luciferin-H conversion, luminescence; inhibition, % at 5 µM; hit rate 20% among 96,000; AID 777;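 active = blocking of liver enzyme CYP2C9 beyond about 50% at 5 µM, limit read from the data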
# CYP2C19 act: activators of human cytochrome P450 2C19. AID 1025. recombinant CYP2C19, luciferin-H EGE luminescence; active compounds read high; 0 = fully inhibited enzyme, 1 = untreated enzyme. 96,000 tested, under 10 active. P33261. activation factor at 5 µM;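 active = activation factor of at least 2 at 5 µM in the primary screen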
# Cav3 T inh: blocks human Cav3.2 T-type calcium channel; O95180; Cav3.2-expressing cells, Fluo-4 calcium fluorescence FDSS; active compounds read low; B-score at 10 µM; hit rate 4% among 100,000; AID 449739;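 active = single-dose well whose peak fluorescence ratio is a statistical outlier from its plate by either plate-standardised score or position-corrected B-score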
# Hits are given with their value; i = inactive; nt = not tested or not shown. In the library only some 27% were active in any assay of this set; here they are far more common.
SMILES,CYP2C19 inh,CYP2C9 activ,CYP2C9 inhib,CYP2C19 act,Cav3 T inh
O=C(CCS(=O)(=O)c1ccc(Br)s1)N1CCc2ccccc21,i,i,i,i,i
O=C(CSCC(=O)N1CCOCC1)Nc1ccccc1,57,i,i,i,i
COc1ccc(Nc2ncc3c(n2)CC(c2ccccc2)CC3=O)cc1 (stereo unspecified),i,i,i,i,i
Cc1ccc(-c2cccc(NC(=O)C3C4C=CC(C4)C3C(=O)O)c2)o1 (stereo unspecified),i,i,i,i,i
Cc1nn(C(C)c2nc(-c3ccccc3)no2)c(C)c1[N+](=O)[O-] (stereo unspecified),i,i,i,i,i
COc1ccc(C)cc1S(=O)(=O)N(CC(N)=O)Cc1ccccc1,99,i,i,i,i
COC(=O)c1ccc(COc2ccc(C3C4=C(CCCC4=O)Nc4onc(C)c43)cc2)cc1 (stereo unspecified),i,i,68,i,i
O=C(CN1CCC(C(O)(c2ccccc2)c2ccccc2)CC1)Nc1cc(Cl)ccc1Cl,i,i,64.7,i,i
CC(C)CC(CO)N1CCN(C(=O)c2ccc(C(C)(C)C)cc2)CCC1=O (stereo unspecified),nt,nt,nt,nt,i
CCOC(=O)N1CCN(C(=O)CCCn2c(=O)[nH]c3ccccc3c2=O)CC1,i,i,i,i,i
O=C(CSc1nc(Nc2ccccc2)nc(N2CCOCC2)n1)Nc1ccc2c(c1)OCCO2,61,i,60,i,i
Cc1cc(Nc2ccccc2)n(-c2ccc(Br)cc2)n1,90,i,97,i,-7.2
CCOC(=O)c1cnc(SCC(=O)Nc2ccc3c(c2)OCCO3)nc1N,i,i,69.3,i,i
O=C(CSc1nnc(-c2ccc(O)cc2)n1Cc1ccco1)N1CCc2ccccc2C1,62.1,i,50.4,i,i
Cc1cc(C)nc(-n2nc(C)c3c(C(F)(F)F)cc(=O)[nH]c32)n1,i,i,65,i,i
COc1ccc(S(=O)(=O)NCCC(=O)NCc2cccs2)cc1,i,i,i,i,i
COc1cc(CNCc2cccs2)ccc1OCc1cccs1,50.0,i,i,i,i
COc1ccc2[nH]c3nc(SCc4nnc(-c5ccccc5)o4)nnc3c2c1,i,i,64.3,i,i
Cc1oc(C(=O)O)cc1COc1cccc2cccnc12,i,i,i,i,i
Cc1ccccc1Nc1nc(N)nc(CSc2nnc(-c3ccccc3)n2C)n1,i,i,i,i,i
COc1cc([N+](=O)[O-])ccc1NC(=O)CCCOc1ccccc1,64,i,i,i,nt
COc1cc2c(C(=O)NCc3ccc4c(c3)OCO4)cn(C)c(=O)c2cc1OC,i,i,i,i,i
CCOC(=O)COc1cc2c3c(c(=O)oc2cc1C)CCCC3,i,i,60,i,i
CCNc1[nH]c(=O)n(C)c(=O)c1N=O,i,i,i,i,i
CCCCn1nnnc1NCc1cccs1,65,i,i,i,i
SMILES,CYP2C19 inh,CYP2C9 activ,CYP2C9 inhib,CYP2C19 act,Cav3 T inh
COc1ccc(NC(=O)c2cc3ccccn3n2)cc1,i,i,i,i,i
Nc1ccc(C(=O)N/N=C\c2cc(N=Nc3cccc4ccccc34)ccc2O)cc1,i,i,i,i,i
Cc1nc2c(C(=O)O)cnn2c(C)c1Cc1ccccc1F,i,i,i,i,i
Cc1ccc(S(=O)(=O)N(CC(=O)N2CCCCC2)c2cccc(C)c2)cc1,nt,nt,nt,nt,i
NC(=O)[C@H]1CC2(CC(c3cccc(NC(=O)COc4ccc(Cl)cc4)c3)=NO2)CN1C(=O)c1ccc(Cl)cc1 (stereo partly specified),nt,nt,nt,nt,i
CCC(=NCc1ccccc1)c1c(C(F)(F)F)[nH]n(-c2nc3ccccc3s2)c1=O,68,i,94,i,i
Cc1cc(NC(=O)CSc2nc(CCC3CCCC3)nc3ccccc23)no1,87,i,90,i,-8.7
CSc1nc(C2CC2)cc(-c2cccs2)c1C#N,i,i,i,i,i
CC(=O)N1CCN(c2nc(-c3ccco3)c3c(c2C#N)CC(C)(C)SC3)CC1,i,i,78,i,i
CCOc1c(Br)cc(CNc2ccc3c(c2)OCCO3)cc1OC,86,i,86,i,i
COc1cccc(C(=O)NCCC2=CCCCC2)c1OC,100.0,i,i,i,i
COc1cc2c(cc1NC(=O)C(c1ccccc1)c1ccccc1)CCCC2,83,i,96,i,-6
CN1C(C(=O)NCc2cccc(C(F)(F)F)c2)CC2Cn3c(nc4cc(Cl)c(Cl)cc43)C21 (stereo unspecified),nt,nt,nt,nt,i
CN(C)c1ccc(NC(=O)Cn2c(=O)n(Cc3ccccc3)c(=O)c3ccccc32)cc1,i,i,i,i,i
Cc1ccc(Sc2oc(/C=N/n3cnnc3)cc2Br)cc1,100,i,i,i,i
Cc1nnc(SCCCN2C(=O)c3ccccc3C2=O)o1,60,i,i,i,nt
O=S(=O)(c1ccc(Br)s1)N1CCc2ccccc2C1,nt,nt,nt,nt,i
COc1ccc(C(c2sc3nc(C)nn3c2O)N2CCc3ccccc3C2)cc1 (stereo unspecified),i,i,i,i,i
Cc1ccccc1N(CC(=O)N/N=C/c1ccc(N(C)C)cc1)C(=O)c1ccccc1,89,i,93,i,-4.5
O=C(CSc1nnnn1-c1ccccc1Cl)Nc1ccc2c(c1)OCCO2,i,i,i,i,i
CCOC(=O)C(C)Oc1ccc2c(CC)cc(=O)oc2c1C (stereo unspecified),i,i,60,i,i
Cc1ccc2c(c1)[nH]c1c(N3CCN(Cc4ccccc4)CC3)ncnc12,i,i,65,i,-4.9
CCN1C(=O)N[C@@H](c2ccc(Br)cc2)C(C(=O)OC)=C1C,nt,nt,nt,nt,i
O=c1cnn(-c2ccccc2)c(-c2ccccc2)c1,i,i,i,i,i
O=C(NC12CCC(O)C(SC1)/C2=N/O)c1ccccc1 (stereo unspecified),i,i,i,i,i
SMILES,CYP2C19 inh,CYP2C9 activ,CYP2C9 inhib,CYP2C19 act,Cav3 T inh
CC1Cc2ccccc2N1C(=O)C1CCCN(S(=O)(=O)c2cccc3cccnc23)C1 (stereo unspecified),78.3,i,i,i,i
Cc1ccc(C2C3=C(CC(C)(C)CC3=O)Nc3onc(C)c32)cc1 (stereo unspecified),98.8,i,55.9,i,i
COc1ccc(Oc2cn[nH]c2-c2ccc(O)cc2O)cc1,100,i,99,i,-6
CCOC(=O)C(C)Oc1ccc2c(C)cc(=O)oc2c1C(C)=O (stereo unspecified),58,i,i,i,i
COc1ccccc1CC1(C)NC(=O)N(CC(=O)N2CCc3ccccc3C2)C1=O (stereo unspecified),i,i,70,i,i
COc1cccc(C=NCCNC(=O)c2nonc2N)c1O,i,i,i,i,i
COc1ccc(S(=O)(=O)n2nc(OC(C)=O)cc2N(C(C)=O)C(C)=O)cc1,nt,nt,nt,nt,i
CCC(=O)Nc1ccccc1C(=O)OCC(=O)c1ccccc1,73,i,91,i,i
O=C(c1cccs1)N1CCC(c2nc(-c3ccc(S(=O)(=O)N4CCOCC4)cc3)no2)CC1,i,i,61.9,i,i

# Screening data (PubChem)
